Records with an inconclusive call do not appear. Calls of active or inactive are those of the source. Calls follow the shape of the dose curve; as a rule, active = well fitted inhibition curve with a large enough effect; inconclusive = small, poorly fitted or top-dose-only effect; inactive = flat fitted curve, though single readings scatter.
Tests used:
P93_24 = experiment: qHTS profiling for inhibitors of Plasmodium falciparum proliferation (AID 504749);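 also: 0% = DMSO vehicle and full inhibition = artemisinin control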; conditions: P. falciparum in erythrocytes, SYBR Green DNA, 72 h; series mostly up to 28.7 µM
Method in brief: (§1)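 Each compound contacts P. falciparum-infected red blood cells for 72 h at 37 C; lysis buffer (Tris, EDTA, saponin, Triton X, SYBR Green I) is added and fluorescence measured next morning; values normalized to controls.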

P94_40 = experiment: as above; conditions: P. falciparum in erythrocytes, SYBR Green DNA, 72 h; series mostly up to 28.7 µM
Method in brief: as §1

PAD = experiment: as above; conditions: P. falciparum in erythrocytes, SYBR Green DNA, 72 h; series mostly up to 28.7 µM
Method in brief: as §1

PC15 = experiment: as above; conditions: P. falciparum in erythrocytes, SYBR Green DNA, 72 h; series mostly up to 28.7 µM
Method in brief: as §1

PC26 = experiment: as above; conditions: P. falciparum in erythrocytes, SYBR Green DNA, 72 h; series mostly up to 28.7 µM
Method in brief: as §1

PC49 = experiment: as above; conditions: P. falciparum in erythrocytes, SYBR Green DNA, 72 h; series mostly up to 28.7 µM
Method in brief: as §1

SC27B = experiment: as above; conditions: P. falciparum in erythrocytes, SYBR Green DNA, 72 h; series mostly up to 28.7 µM
Method in brief: as §1

TAB109 = experiment: as above; conditions: P. falciparum in erythrocytes, SYBR Green DNA, 72 h; series mostly up to 28.7 µM
Method in brief: as §1

TAB113 = experiment: as above; conditions: P. falciparum in erythrocytes, SYBR Green DNA, 72 h; series mostly up to 28.7 µM
Method in brief: as §1

TAB165 = experiment: as above; conditions: P. falciparum in erythrocytes, SYBR Green DNA, 72 h; series mostly up to 28.7 µM
Method in brief: as §1

W2 = experiment: as above; conditions: P. falciparum in erythrocytes, SYBR Green DNA, 72 h; series mostly up to 28.7 µM
Method in brief: as §1

CRL-7250 = normal cell line; experiment: Cytotoxic Profiling of Annotated Libraries Using Quantitative High-Throughput Screening (AID 1296008); conditions: Five cell lines viability, CellTiter-Glo ATP luminescence, 48-72 h; hits give low values; as to max response: % is scaled to controls: 0 for no effect and ±100 for the full control effect
Method in brief: (§2)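 Cells exposed to compounds for 48 or 72 hr at 37 degrees Celsius. Viability read as ATP-coupled luminescence with CellTiter-Glo after 10 min at room temperature.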

HEK293 = experiment: as above; conditions: Five cell lines viability, CellTiter-Glo ATP luminescence, 48-72 h; hits give low values
Method in brief: as §2

HaCat [1] = experiment: as above; conditions: Five cell lines viability, CellTiter-Glo ATP luminescence, 48-72 h; hits give low values
Method in brief: as §2

KB-3-1 = experiment: as above; conditions: Five cell lines viability, CellTiter-Glo ATP luminescence, 48-72 h, hits give low values
Method in brief: as §2

NIH3T3 = experiment: as above; conditions: Five cell lines viability, CellTiter-Glo ATP luminescence, 48-72 h; hits give low values
Method in brief: as §2

HACAT [2] = experiment: qHTS assay to identify novel small-molecules to repurpose for Merkel cell carcinoma treatment (AID 1296009); conditions: MCC and control cell lines, CellTiter-Glo viability, 72 h; at 44.8 µM (top of the series) unless noted
Method in brief: (§3)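 Dose-response viability screen; 72 hr exposure at 37 degree celsius; CellTiter-Glo added, 10 min room temperature, luminescence read; RLUs scaled between no-cell and DMSO wells.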

MCC-13 = experiment: as above; conditions: MCC and control cell lines, CellTiter-Glo viability, 72 h; series mostly up to 46 µM
Method in brief: as §3

MCC-26 = experiment: as above; conditions: MCC and control cell lines, CellTiter-Glo viability, 72 h; series mostly up to 46 µM
Method in brief: as §3
Also: nearly all actives have a fitted effect of over 60% in size.

NS(=O)(=O)c1ccc(NC(=O)CCC(=O)O)cc1
inactive: Potency (P93_24) | Potency (P94_40) | Potency (PAD) | Potency (PC15) | Potency (PC26) | Potency (PC49) | Potency (SC27B) | Potency (TAB109) | Potency (TAB113) | Potency (TAB165) | Potency (W2) | max response (CRL-7250) -4.29% | max response (HEK293) -0.661% | outcome (HaCat [1]) | max response (KB-3-1) -4.48% | outcome (NIH3T3) | outcome (HACAT [2]) | outcome (MCC-13) | outcome (MCC-26)

Cc1c(N(C)C)c(=O)n(-c2ccccc2)n1C
inactive: Potency (P93_24) | Potency (P94_40) | Potency (PAD) | Potency (PC15) | Potency (PC26) | Potency (PC49) | Potency (SC27B) | Potency (TAB109) | Potency (TAB113) | Potency (TAB165) | Potency (W2) | outcome (CRL-7250) | max response (HEK293) -3.5% | outcome (HaCat [1]) | max response (KB-3-1) -5.96% | max response (NIH3T3) 4.65% | outcome (HACAT [2]) | outcome (MCC-13) | outcome (MCC-26)

COc1ccccc1OC(=O)Oc1ccccc1OC
inactive: Potency (P93_24) | Potency (P94_40) | Potency (PAD) | Potency (PC15) | Potency (PC26) | Potency (PC49) | Potency (SC27B) | Potency (TAB109) | Potency (TAB113) | Potency (TAB165) | Potency (W2) | outcome (CRL-7250) | max response (HEK293) -4.48% | outcome (HaCat [1]) | max response (KB-3-1) -6.45% | max response (NIH3T3) 0.277% | outcome (HACAT [2]) | outcome (MCC-13) | outcome (MCC-26)

Cc1c(C(=O)NCCO)[n+](=O)c2ccccc2n1[O-]
inactive: Potency (P93_24) | Potency (P94_40) | Potency (PAD) | Potency (PC15) | Potency (PC26) | Potency (PC49) | Potency (SC27B) | Potency (TAB109) | Potency (TAB113) | Potency (TAB165) | Potency (W2) | outcome (CRL-7250) | max response (HEK293) 0.33% | outcome (HaCat [1]) | max response (KB-3-1) -16.8% | outcome (NIH3T3) | outcome (HACAT [2]) | outcome (MCC-13) | outcome (MCC-26)

c1ccc2[nH]ccc2c1
inactive: Potency (P93_24) | Potency (P94_40) | Potency (PAD) | Potency (PC15) | Potency (PC26) | Potency (PC49) | Potency (SC27B) | Potency (TAB109) | Potency (TAB113) | Potency (TAB165) | Potency (W2) | max response (CRL-7250) 4.59% | max response (HEK293) -5.55% | outcome (HaCat [1]) | max response (KB-3-1) -2.84% | outcome (NIH3T3) | outcome (HACAT [2]) | outcome (MCC-13) | outcome (MCC-26)

CCOc1cc(NC(C)=O)ccc1C(=O)OC
inactive: Potency (P93_24) | Potency (P94_40) | Potency (PAD) | Potency (PC15) | Potency (PC26) | Potency (PC49) | Potency (SC27B) | Potency (TAB109) | Potency (TAB113) | Potency (TAB165) | Potency (W2) | max response (CRL-7250) 3.11% | max response (HEK293) 0.16% | outcome (HaCat [1]) | max response (KB-3-1) 19.6% | max response (NIH3T3) 0.0399% | outcome (HACAT [2]) | outcome (MCC-13) | outcome (MCC-26)

Cn1c(=O)c2c(ncn2CCO)n(C)c1=O
inactive: Potency (P93_24) | Potency (P94_40) | Potency (PAD) | Potency (PC15) | Potency (PC26) | Potency (PC49) | Potency (SC27B) | Potency (TAB109) | Potency (TAB113) | Potency (TAB165) | Potency (W2) | max response (CRL-7250) -4.29% | max response (HEK293) -4.8% | outcome (HaCat [1]) | max response (KB-3-1) -5.28% | max response (NIH3T3) -3.21% | outcome (HACAT [2]) | outcome (MCC-13) | outcome (MCC-26)

O=C(NCCCN1CCOCC1)c1ccc(Cl)cc1
inactive: Potency (P93_24) | Potency (P94_40) | Potency (PAD) | Potency (PC15) | Potency (PC26) | Potency (PC49) | Potency (SC27B) | Potency (TAB109) | Potency (TAB113) | Potency (TAB165) | Potency (W2) | max response (CRL-7250) -10.4% | max response (HEK293) 1.26% | outcome (HaCat [1]) | max response (KB-3-1) 1.85% | outcome (NIH3T3) | outcome (HACAT [2]) | outcome (MCC-13) | outcome (MCC-26)

CC[N+](CC)(CC(=O)Nc1c(C)cccc1C)Cc1ccccc1
inactive: Potency (P93_24) | Potency (P94_40) | Potency (PAD) | Potency (PC15) | Potency (PC26) | Potency (PC49) | Potency (SC27B) | Potency (TAB109) | Potency (TAB113) | Potency (TAB165) | max response (CRL-7250) -0.938% | max response (HEK293) 3.4% | outcome (HaCat [1]) | max response (KB-3-1) -3.17% | max response (NIH3T3) 1.97% | outcome (HACAT [2]) | outcome (MCC-13) | outcome (MCC-26)

C=CCNC(N)=S
inactive: Potency (P93_24) | Potency (P94_40) | Potency (PAD) | Potency (PC15) | Potency (PC26) | Potency (PC49) | Potency (SC27B) | Potency (TAB109) | Potency (TAB113) | Potency (TAB165) | Potency (W2) | max response (CRL-7250) -5.07% | max response (HEK293) -1.79% | outcome (HaCat [1]) | max response (KB-3-1) -9.92% | max response (NIH3T3) 4.81% | outcome (HACAT [2]) | outcome (MCC-13) | outcome (MCC-26)

O=C(O)Cc1ccc(CCNS(=O)(=O)c2ccc(Cl)cc2)cc1
inactive: Potency (P93_24) | Potency (P94_40) | Potency (PAD) | Potency (PC15) | Potency (PC26) | Potency (PC49) | Potency (SC27B) | Potency (TAB109) | Potency (TAB113) | Potency (TAB165) | Potency (W2) | max response (CRL-7250) 2.04% | max response (HEK293) -7.16% | outcome (HaCat [1]) | max response (KB-3-1) 0.272% | max response (NIH3T3) -0.48% | outcome (HACAT [2]) | outcome (MCC-13) | outcome (MCC-26)

O=C(/C=C/c1ccccc1)OCc1ccccc1
inactive: Potency (P93_24) | Potency (P94_40) | Potency (PAD) | Potency (PC15) | Potency (PC26) | Potency (PC49) | Potency (SC27B) | Potency (TAB109) | Potency (TAB113) | Potency (TAB165) | Potency (W2) | max response (CRL-7250) 1.75% | max response (HEK293) -4.12% | outcome (HaCat [1]) | max response (KB-3-1) 21.2% | max response (NIH3T3) -4.12% | outcome (HACAT [2]) | outcome (MCC-13) | outcome (MCC-26)

Reference: PubChem BioAssay (NCATS)
